± gives the standard deviation of the averaged measurements. The full ranking holds about 33,000 sequences; the median of “E-score (rank enrichment, -0.5 to 0.5)” is about -0.0075, and the highest 2% start at about 0.23. The sample as a whole holds a higher share of the highest values than the screen did.

The test system of this assay is WT Max(13-93) synthetic (M65Nle). In words: PBM 8-mer E-score (E-score (rank enrichment, -0.5 to 0.5)); higher = stronger preferential binding. As for the experimental part: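 Protein binding microarray (universal PBM chip covering all 10-mers in fixed probe flanks) with chemically synthesized human Max(13-93) bHLH-LZ analogs (not full-length Max) bearing noncanonical residues (hArg, Tha, Aib, Nle at 65) and aromatic Cys staples. Read-out per 8-mer (and its reverse complement): E-score (rank-based enrichment, -0.5 to 0.5) and Z-score of median probe intensity.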
As for GACATGCC, the “PBM 8-mer E-score” value turned out to be 0.167 ± 0.019.
The result for AATATGAA reads 0.279 ± 0.013; that for AAGATAAC, 0.266 ± 0.045; that for CGACGTGC, -0.0266 ± 0.031.
CATGCTAG: the “PBM 8-mer E-score” value is 0.241 ± 0.034.
Consider CGCGGACA, for which the “PBM 8-mer E-score” value is -0.102 ± 0.039.
As to ACGTGTCG, the “PBM 8-mer E-score” value stood at 0.339 ± 0.0083.
Regarding AACAATTC, the “PBM 8-mer E-score” value amounted to 0.146 ± 0.012.
As for CAAACGGC, the figure is -0.279 ± 0.026; as for CTGCTAAC, -0.118 ± 0.073; as for CATCGAGA, -0.0265 ± 0.036.
With CACATCCG, the “PBM 8-mer E-score” value amounted to -0.176 ± 0.045.
On to ACTTAATA, for which the “PBM 8-mer E-score” value was 0.21 ± 0.015.
As for ACCTCTAT, the figure is -0.0733 ± 0.13.
Consider CCGTGGTC, for which the “PBM 8-mer E-score” value was -0.211 ± 0.023.
As for GAAAACGA, the figure is 0.0526 ± 0.057.
As for ACACATAT, the figure is 0.202 ± 0.041.
Regarding ATACGCTC, the “PBM 8-mer E-score” value came out at 0.0772 ± 0.0077.
As for AATAAAAT, the figure is 0.144 ± 0.068; as for GTCGACAA, 0.0204 ± 0.0078.
As for TAAGACAA, the “PBM 8-mer E-score” value came to 0.26 ± 0.04.
The result for ACGAACCG reads -0.0438 ± 0.041; that for GTCGGAGA, -0.0989 ± 0.0099; that for GAGCTTGA, -0.165 ± 0.014.
The result for ACCACGTG reads 0.4956 ± 0.0014; that for CCAGGTAG, -0.0484 ± 0.088; that for AATGATAA, 0.146 ± 0.062.
As to ATAACCAG, the “PBM 8-mer E-score” value was 0.113 ± 0.031.
As for ACATAATA, the figure is 0.288 ± 0.01; as for AAGTGGAT, -0.0604 ± 0.074; as for CCATGATA, 0.0793 ± 0.032.
Consider ATGTTCAC, for which the “PBM 8-mer E-score” value stood at -0.109 ± 0.027.
The result for CTAAACAA reads 0.0536 ± 0.046; that for AGAATAAG, -0.0395 ± 0.13; that for ATGTGAAA, 0.271 ± 0.12.
CGCCCGTC: the “PBM 8-mer E-score” value worked out at -0.106 ± 0.034.
In the case of ATACGATC, the “PBM 8-mer E-score” value is -0.0258 ± 0.1.
Turning to CTAAAACA, the “PBM 8-mer E-score” value was -0.07401 ± 0.00047.
The result for GCACATGA reads 0.175 ± 0.065; that for CGTTTTGA, -0.0368 ± 0.12.
The result for ACATGTGG reads 0.36 ± 0.049.
As for CCTGCCGC, the figure is -0.2994 ± 0.0014; as for ACAAAATG, 0.3408 ± 0.0015.
For AGTGGTGC, the “PBM 8-mer E-score” value was -0.0756 ± 0.066.
GAAGTAAC: the “PBM 8-mer E-score” value was determined as 0.0916 ± 0.087.
The result for AACGTAGT reads -0.0406 ± 0.12.
As for GTGAGTCA, the figure is -0.117 ± 0.064; as for ACAATGTA, 0.239 ± 0.034.
Turning to ACGCGGAC, the “PBM 8-mer E-score” value is 0.112 ± 0.0026.
In the case of ACACTAGG, the “PBM 8-mer E-score” value stood at -0.0884 ± 0.012.
As for TATGGTAA, the figure is 0.104 ± 0.1; as for TATAACCA, 0.17 ± 0.0076; as for ACATATGC, 0.0404 ± 0.029.
As for AATGTGCC, the figure is -0.0182 ± 0.064.
As for CTGATCCC, the “PBM 8-mer E-score” value is -0.00057 ± 0.1.
As for AGAATCGG, the figure is -0.25 ± 0.048; as for AAGGAGCG, -0.0544 ± 0.078; as for ACCATATA, 0.248 ± 0.043.
As for CCCCTGGC, the “PBM 8-mer E-score” value turned out to be -0.127 ± 0.042.
The result for TAAAATAA reads 0.15 ± 0.0044; that for ATATTGAA, 0.114 ± 0.03; that for ATAAAAGG, 0.0572 ± 0.12.
As for GCTGCAGA, the figure is -0.00761 ± 0.073.
The result for CCAAAACC reads 0.0915 ± 0.13.
Regarding ACTGCATA, the “PBM 8-mer E-score” value was 0.0165 ± 0.043.
TACGCCAA: the “PBM 8-mer E-score” value was 0.0646 ± 0.021.
Consider AAACACGG, for which the “PBM 8-mer E-score” value is -0.0068 ± 0.091.
ATCATAAT: the “PBM 8-mer E-score” value stood at 0.269 ± 0.033.
In the case of ACAACCCC, the “PBM 8-mer E-score” value amounted to 0.257 ± 0.052.
The result for CAGTGAAC reads 0.0267 ± 0.035.
For the sequence AAAATCAA, the “PBM 8-mer E-score” value turned out to be 0.0163 ± 0.098.
For CAACAAGA, the “PBM 8-mer E-score” value was 0.0122 ± 0.26.
For the sequence ACACATGA, the “PBM 8-mer E-score” value was 0.186 ± 0.036.
Turning to ACGTGGCG, the “PBM 8-mer E-score” value came to 0.296 ± 0.05.
The result for TAGATTAA reads 0.154 ± 0.027; that for ATCTAATG, -0.0696 ± 0.071.
As for TGTAAAAA, the figure is 0.248 ± 0.099; as for ACACGACT, 0.123 ± 0.049.
As for CTATTACC, the figure is -0.0563 ± 0.029.
In the case of AACCACAC, the “PBM 8-mer E-score” value came out at 0.173 ± 0.0082.
For the sequence ATGCACGA, the “PBM 8-mer E-score” value came out at 0.172 ± 0.088.
As for GCTGATGA, the figure is -0.087 ± 0.06; as for GATACAGC, 0.0628 ± 0.015.
As for AGTGCGTG, the figure is 0.0848 ± 0.032.
As for CACACGTG, the figure is 0.4756 ± 0.0046; as for CAAGTATA, 0.0775 ± 0.011.

Source of the values: the supplement of paper PMC12636033.
